# Data taken from PubChem BioAssay AID493169 (National Center for Advancing Translational Sciences (NCATS), 2011).
# Records with an inconclusive call do not appear. The source made the active and inactive calls. Calls follow the shape of the dose curve; as a rule, active = well fitted inhibition curve with a large enough effect; inconclusive = small, poorly fitted or top-dose-only effect; inactive = flat fitted curve, though single readings scatter.
# Assay: CHOP2 Reporter Counterscreen Assay for Inhibitors of Ubiquitin-specific Protease USP2a;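 also: activated enterokinase alone at 50 pM in a cell-free format rather than USP2a or CHOP2; nearly all actives have a fitted effect of over 55% in size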
# Conditions: purified enterokinase, fluorogenic substrate, 485/531 nm; series mostly up to 38.3 µM; activity change, negative = inhibition: at the top concentration
# Method in brief: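 Cell-free counterscreen with pre-activated enterokinase alone (50 pM final) in 20mM Tris-HCl pH 8.0, 2mM CaCl2, 2mM beta-mercaptoethanol, 0.05% CHAPS; compound preincubation 30 min RT, reporter substrate 25nM final, fluorescence read after 10 min (Ex 485/Em 531).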
# % is scaled to controls: 0 for no effect and ±100 for the full control effect; potency is read from the fitted curve at half-maximal effect.
SMILES,"activity change, negative = inhibition",Potency
CCCOC(=O)CCCCC1SCC(NC(=O)OC)C1NC(=O)OC (stereo unspecified),15.4% (inactive),–
CCc1c(O)nc(SCC(=O)Nc2ccccc2OC)[nH]c1=O,0.165% (inactive),–
CCOC(=O)N1CCN(C(=O)CN(c2ccc(Oc3ccccc3)cc2)S(C)(=O)=O)CC1,-1.23% (inactive),–
CCC(=O)Nc1c2c(nn1-c1ccc(F)cc1)CS(=O)C2 (stereo unspecified),3.27% (inactive),–
CCCCC(OC(=O)c1cc2occc2n1C)C(=O)NCC1CCCO1 (stereo unspecified),1.57% (inactive),–
COC(=O)c1ccc(NC(=O)CSC2=Nc3ccccc3C3CC=NN23)cc1 (stereo unspecified),-1.25% (inactive),–
Cc1cc(-c2csc(NCc3ccccc3)n2)c(C)n1C,–,12.6 µM (active)
O=C1COc2ccc(C(=O)COC(=O)/C=C/c3ccc(Br)o3)cc2N1,–,2.82 µM (active)
COc1ccc(CCN2C(=O)/C(=C\c3ccco3)SC2=S)cc1OC,-0.0556% (inactive),–
CC(C)OCCCNC(=O)c1c(N)n(/N=C/c2ccccn2)c2nc3ccccc3nc12,-2.23% (inactive),–
Cc1cccc2c1N(CCCOc1ccc(C(C)(C)C)cc1)C(=O)C2=O,-1.62% (inactive),–
COC(=O)C1CCN(C(=O)c2cc(-c3ccco3)nc3ccccc23)CC1,–,3.98 µM (active)
COc1ccc(-c2csc(Nc3ccc(S(=O)(=O)Nc4cc(OC)nc(OC)n4)cc3)n2)cc1,-19% (inactive),–
Cc1c(N=C/C=C2\N(C)c3ccccc3C2(C)C)c(=O)n(-c2ccccc2)n1C,0.17% (inactive),–
CC1(C)CC(=O)C2=C(C1)N(Cc1ccco1)C(=O)NC2(C(F)(F)F)C(F)(F)F,1.05% (inactive),–
C=CC[C@H](CC(=O)N[C@H](CO)Cc1ccccc1)C(=O)N[C@H](COC(=O)[C@@H](CC=C)CC(=O)OC(C)(C)C)Cc1c[nH]c2ccccc12,-3.18% (inactive),–
